Compounds with a hit are over-represented: about 4.5% of the library has one in this group of screens.
FBA Mtb inh = inhibitors of M. tuberculosis fructose-bisphosphate aldolase. purified M. tuberculosis FBA, fluorescence read-out. inhibition, % at 1 µM. actives 2.3% (n = 360,000). P9WQA3;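 note: 0% = vehicle and 100% = reference inhibitor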
PfHsp40 rescue = rescue of PfHsp40-mediated yeast toxicity. S. cerevisiae expressing PfHsp40, growth rescue, ATP luminescence. growth rescue, % at 12.5 µM. actives 0.68% (n = 340,000). AID 504582; in the data active = growth rescue above about 28%, passing the limit was not always enough; inconclusive = no clear call, values can overlap the other calls;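 note: yeast W303a lacking pdr1 and pdr3 grown in galactose medium; growth measured after three days at 30 °C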
BJeLR lethal = BJeLR cell viability loss | BJeLR (HRASV12) viability, CellTiter-Glo ATP luminescence, 48 h | AID 1554 | inhibition, % (concentration not given with the values) | actives 0.17% (n = 300,000); in the data active = inhibition above about 50%; inconclusive = no clear call, values can overlap the other calls
GDH-TPI counter-1 = GDH-TPI coupled enzyme inhibition counter-screen; inhibition, % at 4.8 µM; GDH-TPI coupled enzyme counterscreen, NADH absorbance; AID 588335; actives 1.2% (n = 360,000); in the data active = inhibition above about 30%;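 note: 0% = DMSO wells and 100% = wells lacking the enzyme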
PrPC surface inh = inhibitors of human cell surface prion protein PrPC | inhibition, % at 13.8 µM | TR-FRET read-out | P04156 | actives 0.43% (n = 370,000); in the data active = inhibition above about 24%; note: 0% = median of the test wells and 100% = reference compound wells
PrP 5UTR inh = inhibition of PrP 5' UTR reporter expression | cell-based PrP 5' UTR mRNA reporter, plate reader | inhibition, % (test concentration not listed) | actives 0.35% (n = 340,000) | AID 488862; in the data active = inhibition above about 52%; note: 0 = median of the neutral control wells
Mtb FBA inh conf = Mtb FBA inhibition, confirmed; shares compounds with FBA Mtb inh; purified M. tuberculosis FBA, fluorescence read-out; inhibition, % at 1 µM; actives 78% (n = 5,600);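 note: 0% = vehicle wells and 100% = reference inhibitor wells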
GDH-TPI counter-2 = counter-screen for M. tuberculosis FBA inhibitors: GDH-TPI coupled enzyme inhibition. shares compounds with FBA Mtb inh. GDH-TPI coupled enzyme counterscreen, fluorescence. inhibition, % at 1 µM. actives 81% (n = 5,600); in the data active = inhibition above about 10%
PrPC confirm = confirmation of inhibitors of cell surface human prion protein; shares compounds with PrPC surface inh; inhibition, % at 13.8 µM; cell surface PrPC level, TR-FRET; actives 65% (n = 1,500); in the data active = inhibition above about 25%
LD9 tox = counter-screen for PrPc inhibitors: cytotoxicity in LD9 cells; shares compounds with PrPC surface inh; luminescence viability; inhibition, % at 13.8 µM; actives 29% (n = 1,500); AID 743201; in the data active = inhibition above about 9.5%
* hit, by the source's call; ? = inconclusive; . = not tested or not shown; + = active, no number. Cut-off read from the data, not from the text of the source, unless noted: active = inhibition above about 27%; inactive = the rest.

SMILES	FBA Mtb inh	PfHsp40 rescue	BJeLR lethal	GDH-TPI counter-1	PrPC surface inh	PrP 5UTR inh	Mtb FBA inh conf	GDH-TPI counter-2	PrPC confirm	LD9 tox
CC(C)(C)c1ccc(CNc2nc(-c3ccccn3)nnc2-c2ccccc2)cc1	.	.	.	.	24*	.	.	.	38*	33*
CC(C)(C)OC(=O)NCCCCCc1cn([C@@H](CO)C(=O)NCCCCCCCCCCC(=O)N2CCN(C(=O)OC(C)(C)C)CC2)nn1	2	8	.	-6	53*	-46	.	.	34*	36*
Oc1cc2c(cc1O)C1c3ccc(O)c(O)c3OCC1(O)C2 (stereo not given)	3	0	.	14	42*	-5	.	.	55*	-1
Cc1ccc(-c2nc3ncccc3o2)cc1NC(=O)COc1ccccc1	4	0	1	9	-5	-14	.	.	.	.
CCOc1cc(CCNC(=O)c2cc3sccc3n2CC)ccc1OC	.	.	.	.	8	.	.	.	.	.
c1ccc(CCNc2ccnc3cc4ccccc4cc23)cc1	47*	189*	22	3	80*	-39	-1	-1	23	80*
FC(F)(F)c1cccc(Cn2cnc(NC(=S)NCCc3ccccc3)n2)c1	0	-1	2	4	-3	-24	.	.	.	.
CC(=O)C(C)Oc1cc(C)cc2oc(=O)c(C)c(C)c12 (stereo not given)	20	0	4	5	-2	-3	.	.	.	.
CCOC(=O)c1c(NC(=O)COc2ncnc3ccccc23)sc(C(C)=O)c1C	-4	-1	-12	5	29*	-10	.	.	36*	1
CN(Cc1ccccc1)C(=O)C1CCCN(Cc2cccc(Cl)c2)C1 (stereo not given)	2	-1	-1	-12	-7	2	.	.	.	.
Brc1c(CSc2nncn2-c2ccccc2)nc2sccn12	1	2	-11	-9	-8	-44	.	.	.	.
Cc1onc(-c2ccccc2Cl)c1C(=O)Nc1nnc(-c2ccc(Br)cc2)s1	92*	2	3	37*	26*	-11	119*	99*	41*	-5
Cc1ccc(-n2c(-c3cccs3)nc3ccccc3c2=O)cc1	1	-1	2	22	-21	-25	.	.	.	.
COc1ccc(Cn2nnnc2CN(Cc2cc3ccc(C)cc3[nH]c2=O)C2CCCC2)cc1	0	0	-16	13	9	-5	.	.	.	.
COC(=O)C1CCN(C(=O)c2cc(-c3ccc(Cl)s3)nc3ccccc23)CC1	68*	3	.	15	36*	-1	147*	139*	33*	27*
Cc1ccccc1NC1=NCC(c2ccc([N+](=O)[O-])cc2)S1 (stereo not given)	-2	-2	13	2	46*	-32	.	.	44*	2
COc1c(F)cc2[nH]c3c(c2c1F)CCNC3=O	38*	0	-2	-1	30*	-2	+	176*	6	-5
OCC[C@@H]1C[C@H](O)[C@@H](O)[C@]2(OCc3ccc4ccccc4c32)O1	1	.	.	9	-9	.	.	.	.	.
O=C(CN1CCCCC1)Nc1c2c(nc3ccccc13)N(c1ccccc1)CC2	80*	-3	1	3	44*	-15	152*	125*	102*	12*
CCc1ccc(-c2nc3ccc(Br)cc3c(C(=O)O)c2C)s1	38*	-2	1	18	48*	-26	60*	45*	84*	-3
Cc1cccc(-n2ccc(=O)c(C(=O)Nc3ccc(S(=O)(=O)Nc4nccc(C)n4)cc3)n2)c1	0	0	-2	22	9	-19	.	.	.	.
O=C(CSc1ccc(Cl)cc1)OCC(=O)N1CCN(c2ccccc2)CC1	3	-1	.	2	0	-27	.	.	.	.
Cc1c(C(=O)N2CCOCC2)sc(NC(=O)Cc2ccccc2)c1C#N	0	-1	-2	5	4	-10	.	.	.	.
CC(OC(=O)Cc1n[nH]c(=O)c2ccccc12)C(=O)N(C)c1ccccc1 (stereo not given)	-3	.	.	1	7	.	.	.	.	.
Cc1c(Br)c(=O)oc2cc(OCC(=O)N3C[C@H]4C[C@@H](C3)c3cccc(=O)n3C4)ccc12	40*	0	-2	22	38*	-5	54*	65*	55*	-3
SMILES	FBA Mtb inh	PfHsp40 rescue	BJeLR lethal	GDH-TPI counter-1	PrPC surface inh	PrP 5UTR inh	Mtb FBA inh conf	GDH-TPI counter-2	PrPC confirm	LD9 tox
COc1cccc2sc(Nc3nnc(-c4ccc(F)cc4)o3)nc12	49*	0	4	40*	27*	-36	+	+	33*	-3
CCc1ccccc1N(C)S(=O)(=O)c1ccc2[nH]cc(C(=O)N3CCc4ccccc43)c(=O)c2c1	5	0	0	6	100*	11	.	.	4	-5
C#CCNC(=O)C[C@H]1C[C@@]2(C(=O)OC)C(=C[C@H](C3CCCC3)O[C@@H]2C)N(Cc2ccc(Cl)cc2Cl)C1=O	.	.	.	.	1	.	.	.	.	.
CC(=O)Nc1c(-c2ccccc2)nc2ncccn12	42*	1	17	15	3	-21	40*	30*	.	.
COC(=O)[C@]12C[C@H](CC(=O)N3CCCCC3)C(=O)N(Cc3ccccc3)C1=C[C@H](COCc1ccccc1)O[C@@H]2C	.	.	.	.	14	.	.	.	.	.
O=C(CN1C(=O)CCSc2ccccc21)Nc1ccc(Cl)c(Cl)c1	.	.	.	.	-4	.	.	.	.	.
Brc1c(CSc2nc3ccccc3o2)nc2ncccn12	63*	-2	10	12	49*	-54	63*	43*	47*	-6
Clc1ccc(CN2CCC(Cc3ccccc3)CC2)cc1	0	2	1	8	9	-1	.	.	.	.
CC(C)Oc1ccc2c3c(c(=O)oc2c1)CCC3	76*	1	6	19	-1	-35	86*	72*	.	.
COc1ccc(C2=NN(c3ccc(C=O)cc3)C(c3ccccc3)C2)cc1 (stereo not given)	.	.	4	.	.	.	.	.	.	.
Cc1cccc(C)c1C(O)c1ncc(-c2cccc3ccccc23)[nH]1 (stereo not given)	56*	.	.	9	-4	.	5	-1	.	.
CCOC(=O)CSc1nc(-c2ccccc2)nc2ccccc12	1	-1	-11	15	105*	4	.	.	116*	3
CCN(c1ccccc1)S(=O)(=O)c1cccc(C(=O)Nc2ccc(C)cn2)c1	3	1	1	5	1	-16	.	.	.	.
Cc1c(C(=O)O)oc2c3c(ccc12)OCCO3	60*	0	1	9	26*	-29	99*	87*	31*	1
O=C(Nc1cc(S(=O)(=O)N2CCCCC2)ccc1Cl)c1ccccc1NS(=O)(=O)c1ccc(F)cc1	33*	-2	51*	8	25*	-1	-7	-6	33*	25*

Bioassay records from PubChem BioAssay.
